Hit rate of the full screen: of about 2,100 compounds, about 1,100 (52%) were called active. Inconclusive results (about 27%) are left out. The set was probably picked from earlier hits. The list shows a part of the results. Values without a mark were called inactive. Calls follow the shape of the dose curve; as a rule, active = well fitted inhibition curve with a large enough effect; inconclusive = small, poorly fitted or top-dose-only effect; inactive = no such curve, though single readings can be large or run the other way.
Molecular target: DNA dC->dU-editing enzyme APOBEC-3G (Homo sapiens) (UniProt Q9HC16)
Sequence (Q9HC16 whole entry, looked up): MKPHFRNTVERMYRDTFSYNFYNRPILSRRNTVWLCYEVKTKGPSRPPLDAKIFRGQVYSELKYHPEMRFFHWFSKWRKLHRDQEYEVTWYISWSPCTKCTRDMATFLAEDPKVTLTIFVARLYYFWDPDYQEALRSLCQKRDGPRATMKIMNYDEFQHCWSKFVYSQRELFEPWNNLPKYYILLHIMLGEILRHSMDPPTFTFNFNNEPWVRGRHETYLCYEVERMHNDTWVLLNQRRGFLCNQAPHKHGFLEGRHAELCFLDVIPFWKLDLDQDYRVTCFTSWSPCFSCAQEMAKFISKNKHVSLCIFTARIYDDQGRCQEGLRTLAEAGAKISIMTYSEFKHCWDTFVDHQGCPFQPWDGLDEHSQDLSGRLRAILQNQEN
Assay: qHTS for inhibitors of Vif-A3G interactions: Cherry picks counterscreen;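 also: hits raise yellow fluorescence by blocking Vif-driven A3G-eYFP degradation; nearly all actives have a fitted effect of over 70% in size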;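 as to max response: max response given as percent of control signal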
Conditions: HeLa A3G-eYFP + Vif (tagged APOBEC3G with the HIV-1 protein that degrades it), eYFP fluorescence, 24 h
Summary of the method: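 Readout is eYFP fluorescence (488 nm excitation, 500-530 nm emission) measured on Acumen Explorer after 24 h compound exposure, several concentrations, at 37 deg C. Cells: HeLa stably co-expressing Vif and C-terminally eYFP-tagged A3G; MG132 positive control.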
Potency is read from the fitted curve at half-maximal effect.

SMILES | max response [%] | Potency
Nc1c(C(=O)c2ccccc2)sc2nsc(SCCN3CCCC3)c12 | – | 14 µM (active)
CCN(CC)c1ccc(/C=N/NC(=O)c2ccco2)cc1 | – | 8.86 µM (active)
O=C(Nc1cc(=O)[nH]c(=O)[nH]1)c1cc(Cl)ccc1Cl | – | 3.14 µM (active)
O=C(O)c1cc(-c2ccc(/C=C3/SC(=S)N(Cc4ccccc4)C3=O)o2)ccc1Cl | – | 18.4 µM (active)
COc1ccc(C(=O)C[n+]2cccc3cc(Cl)ccc32)cc1 | – | 16.4 µM (active)
CCC1=Nc2cc(C(=O)NCc3cccnc3)ccc2Sc2ccc(C)cc21 | – | 12.5 µM (active)
COc1ccc(/C=C(/C(=O)c2cccs2)N2C=CC=CC2=C(C#N)C#N)cc1 | – | 15.8 µM (active)
CC(CC(=O)Nc1ccc2c(c1)c(=O)n(C)n2-c1ccccc1F)c1ccccc1 (stereo not drawn) | – | 15.8 µM (active)
CC(=O)Nc1ccc(NC(=O)C/C(C)=N/NC(N)=S)cc1 | 2.45 | –
N#Cc1c(-c2ccccc2)c(-c2ccccc2)nn(CC(=O)NNC(=O)Nc2ccccc2)c1=O | – | 1.98 µM (active)
CCN(CC)c1ccc(/C=C/c2cc(-c3ccccc3)c3ccccc3n2)cc1 | – | 1.98 µM (active)
Oc1ccc(C2=NNC(=NCc3ccc4c(c3)OCO4)SC2)c(O)c1 | – | 7.9 µM (active)
CCOC(=O)c1ccc(NC(=S)Nc2cccc(C)n2)cc1 | -9.19 | –
COc1cc(C(=O)N2CC(=O)Nc3ccccc32)cc(OC)c1OC | – | 17.7 µM (active)
COc1ccc(-c2cc(NC=O)c3ncc(-c4ccc(OC)c(OC)c4)n3c2)cc1OC | – | 5.59 µM (active)
CCn1c2ccccc2c2cc(NC(=O)CNCc3ccccc3OC)ccc21 | – | 6.27 µM (active)
O=C(Nc1cc(Cl)cc2c1-c1ccc(Cl)cc1C2O)C(Cl)Cl (stereo not drawn) | -14.6 | –
N#C/C(=C/c1ccc(N2CCCCCC2)o1)c1ccc(Cl)cc1 | – | 2.91 µM (active)
Cc1ccc(C2NC(=O)c3ccccc3N2)s1 (stereo not drawn) | – | 12.5 µM (active)
COc1cccc(N2CC(O)=C(c3nc4ccccc4s3)C2=N)c1 | – | 7.9 µM (active)
COc1ccc(/C=N/NC(=O)c2cccnc2)cc1COc1ccc(NC(C)=O)cc1 | – | 12.5 µM (active)
Cc1ccc(N2C(=O)CS/C2=C(\C(Cl)=C(Cl)Cl)[N+](=O)[O-])cc1 | 1.1 | –
CN(C)c1ccc(/C=C/c2nc3ccccc3c(=O)n2CCO)cc1 | – | 20.6 µM (active)
O=C(c1ccccn1)C1CCCN(Cc2cn[nH]c2-c2cc3ccccc3o2)C1 (stereo not drawn) | 0.488 | –

SMILES | max response [%] | Potency
Cc1ccc(Nc2nc(Cl)c(C=O)s2)cc1Cl | – | 13 µM (active)
O=c1[nH]c(NCc2ccco2)nnc1Cc1ccccc1Cl | – | 15.8 µM (active)
COc1ccc2c(c1)N(C)/C(=C/c1cccc[n+]1C)S2 | – | 17.7 µM (active)
COc1cc(OC)c(/C=C/c2ccc3ccccc3[n+]2C)c(OC)c1 | – | 20.6 µM (active)
Cn1c2ccccc2c2ccc3c(c21)C(=O)C=CC3=O | 10.2 | –
COc1cc2c(cc1OC)C(C)N(C(=O)c1cc(C)on1)CC2 (stereo not drawn) | – | 0.704 µM (active)
Cc1oc(C)c2c(=O)ccc3c(c12)OC(N)=C(C#N)C3c1ccc(F)cc1 (stereo not drawn) | 44.8 | –
CCOCCCNC(=O)/C(C#N)=C/c1ccc([N+](=O)[O-])o1 | – | 23.1 µM (active)
Cc1cc(C(=O)N/N=C/c2ccc(C)o2)c2ccccc2n1 | – | 4.98 µM (active)
O=C(NC(=S)Nc1ccccc1N1CCCCC1)c1ccccc1 | 8.17 | –
CN1C(=O)N(C)c2ccc(C=O)c3cccc1c23 | 1.02 | –
O=C1/C(=C/c2c[nH]c3ccccc23)CCC/C1=C\c1c[nH]c2ccccc12 | – | 20.6 µM (active)
CN(C)C(=O)c1cccc(-c2cnc3c(NC=O)cc(-c4ccccc4F)cn23)c1 | -0.0482 | –
O=C(N=c1ccn(-c2nc3ccccc3nc2NS(=O)(=O)c2ccccc2)cc1)c1cccs1 | 0.295 | –
c1ccc(-c2nccc(-c3ccc4c(c3)OCO4)n2)cc1 | – | 4.98 µM (active)
CCN(CC)c1ccc2cc(-c3nc4ccccc4n3C)c(=O)oc2c1 | – | 1.3 µM (active)
COc1cc(CNCCSc2nnnn2C)ccc1OCc1c(F)cccc1Cl | 28.9 | –
O=C(OCCC12CC3CC(CC(C3)C1)C2)c1ccc(NCc2cc(O)ccc2O)cc1 | 25.7 | –
C(=Cc1c[nH]c2ccccc12)c1nccc2ccccc12 | – | 20.6 µM (active)
CCN(CC)c1ccc(/C=C/c2ccncc2)cc1 | – | 4.61 µM (active)
O=c1[nH]c2ccccc2n2c(C(F)(F)F)nnc12 | – | 20.6 µM (active)
COc1ccc(NC(=O)C2(C)Cc3c(-c4cccc(C(N)=O)c4)ccnc3O2)cn1 (stereo not drawn) | – | 7.9 µM (active)
S=c1[nH]cnc2sc(-c3ccccc3)cc12 | 1.89 | –
Cc1cccc(N=C2NC(=O)/C(=C/c3cccn3C)S2)c1 | -23.6 | –

SMILES | max response [%] | Potency
CC(/C=N/NC(=O)c1cccc(F)c1)=C\c1ccccc1 | – | 9.94 µM (active)
CC(=O)Nc1ccc(S(=O)(=O)Nc2nc3ccccc3nc2Nc2ccc3ccccc3c2)cc1 | -17.6 | –
COc1ccc(N=Cc2c(O)n(-c3cccc(C)n3)c(=O)c3ccccc23)c(OC)c1 | – | 6.51 µM (active)
Cc1ccc2c(c1)sc(-c1ccc(N(C)C)cc1)[n+]2C | – | 2.91 µM (active)
COc1ccc(C(=O)N/N=C/c2cc(Br)ccc2O)cc1OC | -1.25 | –
Nc1nn(-c2ccccc2)c(N)c1N=Nc1ccccc1 | – | 8.86 µM (active)
COc1ccc(NC(=O)C2(C)Cc3c(-c4cccc(NC(C)=O)c4)ccnc3O2)cc1 (stereo not drawn) | – | 1.77 µM (active)
Cc1noc(C)c1COc1ccc(C(=O)NNC(=O)c2ccccc2)cc1 | – | 5.59 µM (active)
O=C1COc2ccc(C(=O)CSc3nc4ccccc4c(=O)n3-c3ccc(Cl)c(Cl)c3)cc2N1 | – | 18.4 µM (active)
COc1ccc(NC(=O)/C(C#N)=C\C=C\c2ccco2)cc1 | – | 14 µM (active)
CC(=O)C1=C(C)NC(SCC(=O)c2ccc(Cl)cc2)=C(C#N)C1c1ccco1 (stereo not drawn) | – | 16.4 µM (active)
Fc1ccc2nc3[nH]c4ccccc4c3nc2c1 | – | 0.396 µM (active)
Nc1c(C(=O)c2ccccc2)sc2nsc(SCCN3CCOCC3)c12 | – | 4.61 µM (active)
CCC(C)[C@H](NC(=O)N1CC(=O)Nc2ccccc21)C(=O)Nc1ccccc1C (stereo partly drawn) | – | 9.94 µM (active)
Cc1[nH]c2ccccc2c1/C=C/C(=O)c1ccccc1 | – | 18.4 µM (active)
COc1ccc(C(=O)c2cc([N+](=O)[O-])ccc2N2CCCC2)cc1 | – | 7.04 µM (active)
COc1cc(N(C)C)c(OC)cc1/C=C/c1ccnc2ccccc12 | – | 23.1 µM (active)
CO/N=C\CC(=O)Nc1ccc(Oc2ccccc2)cc1 | – | 1.98 µM (active)
Cc1ccc(NC(=O)C2CCN(S(=O)(=O)c3ccc(Cl)c(C(F)(F)F)c3)CC2)nc1 | 8.66 | –
CCOc1ccccc1N1CC(c2nc3ccccc3n2Cc2c(C)cc(C)cc2C)CC1=O (stereo not drawn) | -2.71 | –
Cc1ccc2[nH]cc(/C=C/c3cc[n+](C)cc3)c2c1 | – | 1.4 µM (active)
CC(=O)c1cc(NC(=O)c2ccc(Cl)cc2)c(=O)oc1/C=C/N(C)C | – | 7.04 µM (active)
CC#Cc1cc2c(cc1O)CCC1C2CCC2(C)C(O)CCC12 (stereo not drawn) | – | 4.44 µM (active)
COc1ccc(C(=O)c2sc3nc4c(c(C(F)(F)F)c3c2N)CN(C(C)=O)CC4)cc1OC | – | 18.4 µM (active)

SMILES | max response [%] | Potency
CC(NC(=S)Nc1cccc(C(F)(F)F)c1)C(C)(C)C (stereo not drawn) | 21.6 | –
O=S(=O)([N-]c1nc2ccccc2nc1-[n+]1ccc(-c2ccncc2)cc1)c1ccccc1 | 5.45 | –
COc1cccc(/C=N/NC(=O)c2[nH]nc3c2CCc2ccccc2-3)c1 | – | 5.59 µM (active)
O=C1S/C(=C/c2ccc(N3CCOCC3)o2)C(=O)N1Cc1ccc(F)cc1 | – | 7.04 µM (active)
Cc1ccc(NC(=O)/C=C/c2ccc([N+](=O)[O-])s2)c(C)c1 | – | 10.3 µM (active)
COc1cc(C2Nc3ccc4ncccc4c3C3=C2C(=O)CCC3)cc(OC)c1O (stereo not drawn) | – | 11.2 µM (active)
COc1ccc(/C=c2\s/c(=C/C(=O)c3ccc(C)cc3)[nH]c2=O)c(OC)c1 | – | 20.6 µM (active)
Cc1cc(C)cc(NC(=O)/C=C/c2ccc([N+](=O)[O-])s2)c1 | – | 13 µM (active)
COCc1cc(C)nc(SCC(=O)Nc2ccc3[nH]c(=O)[nH]c3c2)c1C#N | -18.1 | –
COc1ccc(OC)c(NC(=O)c2sc3nc(Cc4ccccc4)cc(C(F)(F)F)c3c2N)c1 | – | 3.66 µM (active)
COc1cc(OC)cc(C(=O)N/N=C/c2ccc(OC)c(COc3ccc4ccccc4c3)c2)c1 | – | 15.8 µM (active)
Cc1cc(/C=C/c2ccnc3ccccc23)ccc1N(C)C | – | 14.6 µM (active)
CC(C)(C)n1ncc2c(=O)n(CC(=O)NCc3ccc(F)cc3)cnc21 | – | 7.9 µM (active)
C=CCN=c1scc(-c2ccc(F)cc2)n1/N=C/c1ccccn1 | -11.2 | –
O=[N+]([O-])c1cc(-c2nc(-c3ccccc3)no2)ccc1NCc1ccco1 | – | 10.3 µM (active)
O=C(Nc1ccccc1OC(=O)c1ccccc1)c1ccccc1 | – | 17.7 µM (active)
COc1cc(OC)c(OC)cc1/C=C1\Oc2cc(OCC(=O)N3Cc4ccccc4C[C@H]3C(=O)O)ccc2C1=O | – | 2.06 µM (active)
O=c1[nH]c(-c2cccnc2)nc2sc(-c3ccccc3)cc12 | – | 0.627 µM (active)
COc1ccccc1NC(=O)c1sc2ncn(CC(=O)Nc3ccccc3)c(=O)c2c1C | – | 18.4 µM (active)
CN(C)c1ccc(/C=C2\SC(=S)N(Nc3ncc(C(F)(F)F)cc3Cl)C2=O)cc1 | – | 5.17 µM (active)
CCOC(=O)/C(=C/C1=CC(=C/N(C)C)/C(=O)O1)C(C)=O | 1.47 | –

From PubChem BioAssay AID651813 (National Center for Advancing Translational Sciences (NCATS), 2012)
